# Inconclusive results are not listed. Calls of active or inactive are those of the source. Rule for the calls, unless noted: active = hit-call score of the fitted dose curve at least 0.9, where 1 is the maximum; inactive = score below 0.9.
# Columns and labels:
# [1] = test system: Sodium/Iodide Symporter (NIS), SLC5A5 (gene 6528); assay: CPHEA_Stoker_NIS_Inhibition_RAIU: CPHEA's Radioactive Iodide Uptake (RAIU) Assay for Sodium/Iodide Symporter (NIS) Inhibition, Stoker and Laws Labs (AID 2283841; active = hit-call score of the fitted dose curve at least 0.9, where 1 is the maximum)
# Procedure, shortened: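 hNIS-HEK293T-EPA cells incubated 2 h at room temperature with compound (0.001–100 uM, 0.5% DMSO) and 329 pM final 125I in HBSS/10 mM HEPES, pH 7.4. Intracellular 125I counted; normalised to DMSO maximal uptake, triplicate, three biological replicates.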
# [2] = CEETOX_H295R_11DCORT_noMTC: CeeTox H295R High-throughput Steroidogenesis Assay for 11-Deoxycortisol (11DCORT), maximum tolerated concentration (MTC) filtered results only (AID 2283911); conditions: actives raise or lower the signal
# Procedure, shortened: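 Values carry no filtering for maximum tolerated concentration: medium from forskolin-primed (10 uM, 48 h) H295R cells after 48 h chemical exposure (0.1% DMSO) was MTBE-extracted, and 11-deoxycortisol quantified by reverse-phase HPLC-MS/MS. Fitting was bidirectional against DMSO.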
# [3] = CEETOX_H295R_OHPREG_noMTC: CeeTox H295R High-throughput Steroidogenesis Assay for OH-Pregnenolone (OHPREG), maximum tolerated concentration (MTC) filtered results only (AID 2283912); conditions: actives raise or lower the signal
# Procedure, shortened: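 Readout is HPLC-MS/MS quantification of 17alpha-hydroxypregnenolone released by forskolin-stimulated H295R cells over 48 h of chemical exposure, DMSO as baseline.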
# [4] = CEETOX_H295R_OHPROG_noMTC: CeeTox H295R High-throughput Steroidogenesis Assay for OH-Progesterone (OHPROG), maximum tolerated concentration (MTC) filtered results only (AID 2283914); conditions: actives raise or lower the signal
# Procedure, shortened: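 Analysis uses all tested concentrations, without maximum-tolerated-concentration screening by MTT. H295R cells, forskolin-primed (10 uM, 48 h), receive chemical for 48 h; hormone in medium measured by HPLC-MS/MS, with bidirectional curve fitting against DMSO.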
# [5] = CEETOX_H295R_ANDR_noMTC: CeeTox H295R High-throughput Steroidogenesis Assay for Androstenedione (ANDR), maximum tolerated concentration (MTC) filtered results only (AID 2283915); conditions: actives raise or lower the signal
# Procedure, shortened: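 Androstenedione secreted into medium was measured by LC-MS/MS after MTBE extraction. Human adrenal H295R cells received 10 uM forskolin for 48 h before 48 h chemical exposure (0.1% DMSO). Gain or loss fitted against DMSO, including concentrations above the MTT-derived MTC.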
# [6] = CEETOX_H295R_CORTISOL_noMTC: CeeTox H295R High-throughput Steroidogenesis Assay for Cortisol, maximum tolerated concentration (MTC) filtered results only (AID 2283916); conditions: actives raise or lower the signal
# Procedure, shortened: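 H295R adrenal cells were pre-stimulated 48 h with 10 uM forskolin, then exposed 48 h to test chemical in 0.1% DMSO. Medium cortisol was measured by MTBE extraction and HPLC-MS/MS; bidirectional fit versus DMSO, concentrations not MTC-filtered.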
# [7] = CEETOX_H295R_CORTIC_noMTC: CeeTox H295R High-throughput Steroidogenesis Assay for Corticosterone (CORTIC), maximum tolerated concentration (MTC) filtered results only (AID 2283917); conditions: actives raise or lower the signal
# Procedure, shortened: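 Forskolin-stimulated (10 uM, 48 h) H295R cells are dosed 48 h with chemical in DMSO (0.1% final); corticosterone change is quantified by HPLC-MS/MS and fitted bidirectionally against DMSO, unfiltered for MTT-derived MTC.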
# [8] = CEETOX_H295R_DOC_noMTC: CeeTox H295R High-throughput Steroidogenesis Assay for DOC, maximum tolerated concentration (MTC) filtered results only (AID 2283918); conditions: actives raise or lower the signal
# Procedure, shortened: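 H295R cells prestimulated 48 h with 10 uM forskolin, then exposed 48 h to test chemical (0.1% DMSO final). Medium 11-deoxycorticosterone extracted with MTBE, quantified by HPLC-MS/MS; bidirectional fit versus DMSO, concentrations not MTC-filtered.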
# [9] = CEETOX_H295R_ESTRADIOL_noMTC: CeeTox H295R High-throughput Steroidogenesis Assay for Estradiol, maximum tolerated concentration (MTC) filtered results only (AID 2283919); conditions: actives raise or lower the signal
# Procedure, shortened: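 Readout: dansyl-derivatized estradiol quantified by LC-MS/MS in medium from H295R cells dosed 48 h (0.1% DMSO) following 48 h forskolin (10 uM) prestimulation. Gain or loss of signal fitted against DMSO; no MTC filtering applied.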
# [10] = CEETOX_H295R_PROG_noMTC: CeeTox H295R High-throughput Steroidogenesis Assay for Progesterone (PROG), maximum tolerated concentration (MTC) filtered results only (AID 2283920); conditions: actives raise or lower the signal
# Procedure, shortened: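 Progesterone synthesis in the human adrenal line H295R is measured by HPLC-MS/MS after 48 h chemical exposure following 48 h forskolin (10 uM) stimulation. Activity in either direction is fitted relative to DMSO.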
# [11] = CEETOX_H295R_ESTRONE_noMTC: CeeTox H295R High-throughput Steroidogenesis Assay for Estrone, maximum tolerated concentration (MTC) filtered results only (AID 2283921); conditions: actives raise or lower the signal
# Procedure, shortened: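 Estrone in spent medium, quantified by tandem MS following dansyl chloride derivatization, after 48 h chemical exposure (0.1% DMSO) of forskolin-prestimulated (10 uM, 48 h) H295R cells; concentrations not MTC-filtered, bidirectional fit against DMSO.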
# [12] = CEETOX_H295R_TESTO_noMTC: CeeTox H295R High-throughput Steroidogenesis Assay for Testosterone (TESTO), maximum tolerated concentration (MTC) filtered results only (AID 2283924); conditions: actives raise or lower the signal
# Procedure, shortened: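 Medium testosterone, measured by HPLC-MS/MS after liquid-liquid extraction, was fitted in both directions relative to DMSO without MTC filtering. Adrenal H295R cells received 48 h chemical exposure (0.1% DMSO final) after 48 h forskolin (10 uM) prestimulation; viability by MTT.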
# [13] = CPHEA_Stoker_NIS_Cytotoxicity: Cytotoxicity Assessment for CPHEA's Radioactive Iodide Uptake (RAIU) Assay for Sodium/Iodide Symporter (NIS) Inhibition, Stoker and Laws Labs (AID 2283897; active = hit-call score of the fitted dose curve at least 0.9, where 1 is the maximum)
# Procedure, shortened: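 hNIS-HEK293T-EPA cells, human NIS expressed in HEK293T, treated 2 h with chemicals (0.001–100 uM, 0.5% final DMSO). ATP content read by CellTiter-Glo luminescence; loss of signal analysed relative to DMSO.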
structure (smiles),measurement,setting,value
O=C(O)C(F)(F)OC(F)(F)C(F)(F)OC(F)(F)C(F)(F)OC(F)(F)C(F)(F)C(F)(F)C(F)(F)F,outcome,[1],inactive
C/C=C/C(=O)C1=C(C)CCCC1(C)C,outcome,[2],inactive
same,outcome,[3],inactive
same,AC50,[4],37.1 µM (active)
same,AC50,[5],31.3 µM (active)
same,outcome,[6],inactive
same,outcome,[7],inactive
same,AC50,[8],12.2 µM (active)
same,outcome,[9],inactive
same,AC50,[10],10.6 µM (active)
same,outcome,[11],inactive
same,outcome,[12],inactive
CCCCc1oc2ccccc2c1C(=O)c1cc(I)c(OCCN(CC)CC)c(I)c1,outcome,[13],inactive
CCCCC(CC)C(=O)O (stereo not drawn),outcome,[1],inactive
same,outcome,[13],inactive
CN(CCO)S(=O)(=O)C(F)(F)C(F)(F)C(F)(F)C(F)(F)C(F)(F)C(F)(F)C(F)(F)C(F)(F)F,outcome,[1],inactive
O=C1OC2(c3ccccc31)c1cc(I)c(O)c(I)c1Oc1c2cc(I)c(O)c1I,AC50,[1],0.248 µM (active)
same,outcome,[13],inactive

# — PubChem BioAssay (EPA / NIEHS)
